# Results as given in PubChem BioAssay (NCATS).
# “And” between values parts separate entries of the source, which are not always exact repeats. Equal entries are not always repeated. Records with an inconclusive call do not appear. Some structures have more than one record in an assay (separate samples or runs), and their calls can disagree. The source made the active and inactive calls. Unless noted, no rule for the calls is given here.
# Key:
# [1] = qHTS Assay for Identifying Gametocytocidal Compounds (AID 743244; active = well fitted curve in the direction sought with a large enough effect; an effect the other way counts as inactive or inconclusive; also: potency is read from the fitted curve at half-maximal effect;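 as to max response: % is scaled to controls: 0 for no effect and ±100 for the full control effect; actives lower the fluorescent signal which means gametocytes are killed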); settings: P. falciparum 3D7 stage III-V gametocytes, alamarBlue, 72 h; max response: stronger effect = lower value
# In short: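 P. falciparum 3D7 stage III–V gametocytes (20,000 cells/well) were exposed to compounds for 72 h at 37 °C, 5% CO2. AlamarBlue was then added for 24 h; decreased resorufin fluorescence (Ex 525/Em 598 nm) indicated loss of viability.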
# [2] = qHTS profiling of the MIPE4 collection as inhibitors of Plasmodium falciparum (3D7) proliferation (AID 743344);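 also: scaled between DMSO vehicle wells and 0.29 µM artemisinin as full inhibition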; settings: P. falciparum 3D7 in erythrocytes, SYBR Green DNA fluorescence, 72 h; at 28.5 µM (top of the series) unless noted
# In short: (§1)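 Parasite DNA was quantified by SYBR Green I fluorescence (ex 485, em 535 nm) after overnight lysis in saponin/Triton buffer at room temperature. Cultures at 0.3% parasitemia and 2.5% hematocrit were first exposed to compound for 72 h at 37 C; signals were normalised to artemisinin (0.29 uM) and vehicle wells.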
# [3] = qHTS profiling of the MIPE4 collection as inhibitors of Plasmodium falciparum (DD2) proliferation (AID 743345); settings: P. falciparum Dd2 in erythrocytes, SYBR Green DNA, 72 h; at 28.5 µM (top of the series) unless noted
# In short: as §1
# [4] = qHTS profiling of the MIPE4 collection as inhibitors of Plasmodium falciparum (DD2) proliferation (Rep 2) (AID 743346); settings: P. falciparum Dd2 in erythrocytes, SYBR Green DNA, 72 h; at 28.5 µM (top of the series) unless noted
# In short: as §1
# [5] = qHTS profiling of the MIPE4 collection as inhibitors of Plasmodium falciparum (HB3) proliferation (AID 743347);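 also: plate controls were DMSO vehicle wells for no effect and artemisinin wells for full effect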; settings: P. falciparum HB3 in erythrocytes, SYBR Green DNA, 72 h; at 28.5 µM (top of the series) unless noted
# In short: as §1
# [6] = High-throughput drug toxicity screening in the BPDCN cell line Gen2.2 (AID 1224824); settings: Gen2.2 BPDCN cells; at 45.8 µM (top of the series) unless noted;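 also: cells exposed to compounds for 48 h before reading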
# In short: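 Gen2.2, 500 cells/well, phenol red-free RPMI/10% FBS/Pen-Strep; 48 h cpd, 37 °C/5% CO2; CTG lum, 15 min RT. Norm: DMSO = 100%, bortezomib 9.2 uM final = 0%.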
# [7] = High-throughput drug toxicity screening in the BPDCN cell line Cal-1 (AID 1224825); settings: Cal-1 BPDCN cell viability, qHTS; at 45.8 µM (top of the series) unless noted;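 also: cells exposed to compounds for 48 h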
# In short: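 Viability of the BPDCN line Cal-1 is measured as ATP-based luminescence (CellTiter-Glo) following 48 h incubation with compounds. Percent activity uses DMSO-treated wells as 100% and 9.2 uM bortezomib as 0%.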
# [8] = qHTS assay for measurement of the activity of small molecule inhibitors on Zika virus induced Caspase-3 activity in human iPSC derived neural progenitor cells (hNPCs) (AID 1224857; active = well fitted curve in the direction sought with a large enough effect; an effect the other way counts as inactive or inconclusive; also: nearly all actives have a fitted effect of over 65% in size; also: potency is read from the fitted curve at half-maximal effect)
# In short: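 hNPCs seeded 350 cells/well, cultured 16–20 h; compounds added 1 h before ZIKV (2 FFU/cell), 37 C 6 h. Caspase-Glo 3/7 luminescence after 30 min RT; % inhibition from induction scaled to uninfected (0%) and infected (100%) wells.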
# [9] = qHTS assay for measurement of the activity of small molecule inhibitors on Zika virus induced Caspase-3 activity in human astrocytoma cells (AID 1224859; active = well fitted curve in the direction sought with a large enough effect; an effect the other way counts as inactive or inconclusive;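 also: plate controls were ZIKV-infected untreated cells for no effect and uninfected cells for full effect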)
# In short: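 Luminescence read-out (Caspase-Glo 3/7, 30 min RT) of caspase activity in SNB-19 cells infected 6 h with ZIKV, 2 FFU/cell, after 1 h compound pretreatment; % inhibition from induction normalised to uninfected (0%) and infected (100%) wells.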
# [10] = qHTS assay for small molecule agonists of the antioxidant response element (ARE) signaling pathway measured by Nrf2-dependant transcriptional activity (AID 720636; active = well fitted curve in the direction sought with a large enough effect in the repeat runs; an effect the other way counts as inactive or inconclusive;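 also: HepG2 cells with an ARE-driven luciferase reporter; % of control where 0% means no effect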)
# In short: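 Reporter gene assay, HepG2 ARE-luc: 16 hr compound, 37 C, 5% CO2; read-out luciferase luminescence.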
# [11] = qHTS assay for small molecule agonists of the antioxidant response element (ARE) signaling pathway measured by Nrf2-dependant transcriptional activity - cell viability counter screen (AID 720653; active = well fitted curve in the direction sought with a large enough effect in the repeat runs; an effect the other way counts as inactive or inconclusive; also: % is scaled to controls: 0 for no effect and ±100 for the full control effect); settings: ARE-bla HepG2 viability, CellTiter-Glo ATP luminescence, 16 h; max response: stronger effect = lower value
# In short: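 ARE-bla HepG2 cells (2,000/well) rested 5 hrs at 37C/5% CO2, then exposed to compounds in DMSO for 16 hrs. Viability was read in the same wells as intracellular ATP by luminescence, 30 min at room temperature after reagent addition.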
# [12] = target: T1, Hexokinase-4 (Homo sapiens) + Glucokinase regulatory protein (Homo sapiens) (UniProt P35557+Q14397); test: qHTS assay for inhibitors of recombinant human GCK-GKRP interaction: Diaphorase-coupled assay (AID 743205; active = well fitted curve in the direction sought with a large enough effect; an effect the other way counts as inactive or inconclusive)
# In short: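 Inhibitors of the GCK–GKRP complex relieve GKRP suppression of GCK, detected through a G6PDH–diaphorase cascade reducing resazurin. Human GST-GCK and FLAG-GKRP are used at 10 nM with 5 mM glucose and 0.4 mM ATP.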
# [13] = target: T1, Hexokinase-4 (Homo sapiens) + Glucokinase regulatory protein (Homo sapiens); test: qHTS assay for inhibitors of recombinant human GCK-GKRP interaction: ADP-Glo assay (AID 743206; active = well fitted curve in the direction sought with a large enough effect; an effect the other way counts as inactive or inconclusive;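 also: plate controls were DMSO plus enzyme for no effect and no enzyme for full effect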)
# In short: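 Pin-transferred compounds meet a 15 nM GST-GCK/15 nM FLAG-GKRP/2 uM S6P mix (dispense concentrations). ATP is then added to 0.4 mM final with 5 mM glucose, and the reaction runs 60 min at room temperature. ADP is quantified luminescently.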
# [14] = target: T1, Hexokinase-4 (Homo sapiens) + Glucokinase regulatory protein (Homo sapiens); test: qHTS assay for inhibitors of recombinant human GCK-GKRP interaction: HTRF assay (AID 743207; active = well fitted curve in the direction sought with a large enough effect; an effect the other way counts as inactive or inconclusive;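 also: 0% = DMSO with GCK present and -100% = DMSO wells lacking GCK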)
# In short: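 Steps: dispense GCK–GKRP complex (5 nM each, GST- and FLAG-tagged) with 2 uM S6P; pin in compounds; add XL665/Eu-cryptate-labelled antibodies; incubate 60 min at room temperature; read time-resolved FRET at 665 and 615 nm.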
# [15] = qHTS assay for cell viability of HEK293 cells (AID 743288; active = well fitted curve in the direction sought with a large enough effect; an effect the other way counts as inactive or inconclusive; also: nearly all actives have a fitted effect of over 50% in size; also: potency is read from the fitted curve at half-maximal effect; as to max response: % is scaled to controls: 0 for no effect and ±100 for the full control effect); settings: ATP luminescence (CellTiter-Glo), 18 h; max response: stronger effect = lower value
# In short: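 Quantitative high-throughput screen: compounds were pinned onto parental HEK293 cells (2,000 per well) after a minimum 5 h settling at 37 C, incubated 18 h at 37 C, and intracellular ATP measured by luciferase luminescence.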
# [16] = qHTS assay for cell viability of the p53RE-bla HCT-116 cell line (AID 743292; active = well fitted curve in the direction sought with a large enough effect; an effect the other way counts as inactive or inconclusive; also: % is scaled to controls: 0 for no effect and ±100 for the full control effect; nearly all actives have a fitted effect of over 55% in size)
# In short: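 Readout: CellTiter-Glo luminescence after 30 min RT. Treatment: compounds in DMSO, 16 h, 37 C. Cells: CellSensor p53RE-bla HCT-116, 4,000/well, preincubated 5 h.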
# [17] = qHTS assay for small molecule antagonists of the retinoid-related orphan receptor gamma (ROR-gamma) signaling pathway - cell viability counter screen (AID 720652; active = well fitted curve in the direction sought with a large enough effect in the repeat runs; an effect the other way counts as inactive or inconclusive;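 also: CHO reporter cells with doxycycline-induced ROR-gamma expression; compound exposure lasted 16 hr before ATP read; % is scaled to controls: 0 for no effect and ±100 for the full control effect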)
# In short: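 Cytotoxicity counter screen: intracellular ATP (CellTiter-Glo luminescence) measured in the doxycycline-induced CHO RORE-luciferase reporter line after 16 hr compound exposure at 37 C, 5% CO2.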
# T1 sequence (P35557 whole entry, looked up): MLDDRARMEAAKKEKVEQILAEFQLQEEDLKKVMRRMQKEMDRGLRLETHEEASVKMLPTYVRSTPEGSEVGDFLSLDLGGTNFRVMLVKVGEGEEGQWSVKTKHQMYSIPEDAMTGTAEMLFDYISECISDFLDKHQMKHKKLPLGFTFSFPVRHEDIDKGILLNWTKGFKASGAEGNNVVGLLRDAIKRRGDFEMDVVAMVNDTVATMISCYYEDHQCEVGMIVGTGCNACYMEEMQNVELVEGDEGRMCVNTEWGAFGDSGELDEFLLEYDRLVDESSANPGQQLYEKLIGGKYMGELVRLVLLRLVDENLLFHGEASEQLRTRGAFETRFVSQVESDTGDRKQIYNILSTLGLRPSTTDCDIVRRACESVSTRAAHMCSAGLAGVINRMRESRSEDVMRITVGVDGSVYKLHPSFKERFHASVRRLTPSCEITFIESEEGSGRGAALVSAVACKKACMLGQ
# T1 sequence (Q14397 whole entry, looked up): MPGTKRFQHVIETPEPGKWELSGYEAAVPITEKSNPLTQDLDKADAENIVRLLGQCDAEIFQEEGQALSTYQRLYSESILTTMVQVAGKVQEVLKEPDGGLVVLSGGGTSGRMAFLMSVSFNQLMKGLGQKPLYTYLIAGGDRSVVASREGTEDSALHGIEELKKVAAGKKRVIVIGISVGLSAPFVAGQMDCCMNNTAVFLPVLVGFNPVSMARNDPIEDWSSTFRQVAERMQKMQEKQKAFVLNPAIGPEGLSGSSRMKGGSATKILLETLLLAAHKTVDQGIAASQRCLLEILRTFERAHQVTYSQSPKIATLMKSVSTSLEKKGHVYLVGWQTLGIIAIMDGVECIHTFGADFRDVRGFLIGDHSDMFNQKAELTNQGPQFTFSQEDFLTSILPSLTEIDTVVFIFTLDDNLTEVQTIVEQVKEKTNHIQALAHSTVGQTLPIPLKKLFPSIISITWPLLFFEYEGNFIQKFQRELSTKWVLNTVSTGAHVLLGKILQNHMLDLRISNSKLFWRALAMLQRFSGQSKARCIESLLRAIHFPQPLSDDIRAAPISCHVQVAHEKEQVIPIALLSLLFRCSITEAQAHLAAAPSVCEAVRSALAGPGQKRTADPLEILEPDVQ
smiles,measurement,setting,value
C1CCC(C(CC2CCCCN2)C2CCCCC2)CC1 (stereo not drawn),Potency,[1],10 µM (active)
same,"parasite growth, % of DMSO control",[2],6.92%
same,"parasite growth remaining, % of DMSO control (lower = more inhibition)",[3],7.9%
same,"parasite growth, % of control (lower = inhibition)",[4],7.73%
same,"growth, % of control",[5],1.94%
same,"cell viability, % of control (lower = more cytotoxic)",[6],7.33%
same,viability (% of control),[7],5.18%
same,Potency,[8],inactive
Cn1c(=O)c2c(ncn2CC(O)CO)n(C)c1=O (stereo not drawn),max response,[1],-1.9% (inactive)
same,"parasite growth, % of DMSO control",[2],85.8%
same,"parasite growth remaining, % of DMSO control (lower = more inhibition)",[3],88.3%
same,"parasite growth, % of control (lower = inhibition)",[4],96.6%
same,"growth, % of control",[5],56.5%
same,"cell viability, % of control (lower = more cytotoxic)",[6],104%
same,viability (% of control),[7],100%
same,Potency,[8],inactive
CNNCc1ccc(C(=O)NC(C)C)cc1,max response,[1],-5.75% (inactive)
same,"parasite growth, % of DMSO control",[2],72.9%
same,"parasite growth remaining, % of DMSO control (lower = more inhibition)",[3],93.3%
same,"parasite growth, % of control (lower = inhibition)",[4],68.8%
same,"growth, % of control",[5],68.9%
same,"cell viability, % of control (lower = more cytotoxic)",[6],284%
same,viability (% of control),[7],78.4%
same,Potency,[8],inactive
CC1(C)[C@H](C(=O)O)N2C(=O)C[C@H]2S1(=O)=O,viability (% of control),[7],103%
same,Potency,[8],inactive
same,Potency,[9],inactive
COC(=O)Nc1nc2ccc(C(=O)c3ccccc3)cc2[nH]1,max response,[1],-6.13% (inactive)
same,"parasite growth, % of DMSO control",[2],61.1%
same,"parasite growth remaining, % of DMSO control (lower = more inhibition)",[3],97.7%
same,"parasite growth, % of control (lower = inhibition)",[4],71%
same,"growth, % of control",[5],84.4%
same,"cell viability, % of control (lower = more cytotoxic)",[6],176%
same,viability (% of control),[7],22%
same,Potency,[8],inactive
CNCC[C@H](Oc1cccc2ccccc12)c1cccs1,"parasite growth, % of DMSO control",[2],6.18%
same,"parasite growth remaining, % of DMSO control (lower = more inhibition)",[3],7.89%
same,"parasite growth, % of control (lower = inhibition)",[4],14.2%
same,"growth, % of control",[5],3.44%
same,"cell viability, % of control (lower = more cytotoxic)",[6],8.39%
same,viability (% of control),[7],39.6%
same,Potency,[8],inactive and 23.5 µM (active)
O=S(=O)(O)CCS,max response,[1],-4.29% (inactive)
same,"parasite growth, % of DMSO control",[2],87.9%
same,"parasite growth remaining, % of DMSO control (lower = more inhibition)",[3],108%
same,"parasite growth, % of control (lower = inhibition)",[4],78.8%
same,"growth, % of control",[5],66.6%
same,"cell viability, % of control (lower = more cytotoxic)",[6],25.9%
same,viability (% of control),[7],32.1%
same,Potency,[8],inactive
COc1cnc(NS(=O)(=O)c2ccc(N)cc2)nc1,max response,[1],7.05% (inactive)
same,"parasite growth, % of DMSO control",[2],87.5%
same,"parasite growth remaining, % of DMSO control (lower = more inhibition)",[3],95.4%
same,"parasite growth, % of control (lower = inhibition)",[4],79.9%
same,"growth, % of control",[5],58.8%
same,"cell viability, % of control (lower = more cytotoxic)",[6],32.7%
same,viability (% of control),[7],21.6%
same,Potency,[8],inactive
CC(=O)[C@H]1CC[C@H]2[C@@H]3CCC4=CC(=O)CC[C@]4(C)[C@H]3CC[C@]12C,outcome,[10],inactive
same,max response,[11],-18% (inactive) and -11.7% (inactive) and -23.6% (inactive)
same,outcome,[12],inactive
same,outcome,[13],inactive
same,outcome,[14],inactive
same,max response,[1],-0.829% (inactive) and 23.1% (inactive)
same,Potency,[15],44.7 µM (active)
same,max response,[15],-28% (inactive)
same,Potency,[16],inactive
same,"cell viability, % of control (lower = more cytotoxic)",[6],83%
same,viability (% of control),[7],79.9%
same,Potency,[8],inactive
N=C(N)c1ccc(OCCCCCOc2ccc(C(=N)N)cc2)cc1,outcome,[10],inactive
same,Potency,[17],inactive
same,max response,[11],-9.35% (inactive) and -16.5% (inactive)
same,Potency,[1],6.31 µM (active)
same,max response,[15],-23.8% (inactive) and -12.7% (inactive)
same,Potency,[16],inactive
same,"parasite growth, % of DMSO control",[2],5.02%
same,"parasite growth remaining, % of DMSO control (lower = more inhibition)",[3],6.09%
same,"parasite growth, % of control (lower = inhibition)",[4],15.7%
same,"growth, % of control",[5],3.03%
same,"cell viability, % of control (lower = more cytotoxic)",[6],272%
same,viability (% of control),[7],39.6%
same,Potency,[8],inactive
